Cardio protect: cardioprotection against H2O2-induced cell death, primary screen, uHTS, H9c2 cells, ATPLite luminescence; actives 0.63% (n = 360,000); protection from H2O2 cell death, % at 20 µM; H9c2 cardiomyocytes, H2O2 injury protection, 2 h; AID 588492, 2011;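 active = compounds giving at least 50% protection of heart cells from peroxide-induced death in the single-dose screen, raw or plate-pattern-corrected value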
GRK2 inh: compounds blocking aptamer binding on GRK2 – biochemical, human GRK2, bead flow cytometry, HTS, primary screen; AID 488847, 2010; Beta-adrenergic receptor kinase 1 (Homo sapiens), P25098; FAM-aptamer displacement from GRK2; inhibition of aptamer binding, % at 10 µM; actives 0.59% (n = 330,000);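 active = inhibition of aptamer binding above 40%, roughly 3 SD of noise, on plates passing a quality check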;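 note: median bead fluorescence of bound FAM aptamer so fluorescent compounds give negative values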
HDAC3 inhib: HDAC3 deacetylase inhibitors, primary screen, biochemical, fluorescence, cell-free homogeneous | Histone deacetylase 3 (Homo sapiens), O15379 | recombinant HDAC3, fluorogenic peptide/trypsin coupled | inhibition, % at 8.3 µM | actives 0.15% (n = 320,000) | AID 2718, 2010; in the data active = inhibition above about 26%, passing the limit was not always enough; inconclusive = no clear call, values can overlap the other calls
Target sequence (O15379 whole entry, looked up): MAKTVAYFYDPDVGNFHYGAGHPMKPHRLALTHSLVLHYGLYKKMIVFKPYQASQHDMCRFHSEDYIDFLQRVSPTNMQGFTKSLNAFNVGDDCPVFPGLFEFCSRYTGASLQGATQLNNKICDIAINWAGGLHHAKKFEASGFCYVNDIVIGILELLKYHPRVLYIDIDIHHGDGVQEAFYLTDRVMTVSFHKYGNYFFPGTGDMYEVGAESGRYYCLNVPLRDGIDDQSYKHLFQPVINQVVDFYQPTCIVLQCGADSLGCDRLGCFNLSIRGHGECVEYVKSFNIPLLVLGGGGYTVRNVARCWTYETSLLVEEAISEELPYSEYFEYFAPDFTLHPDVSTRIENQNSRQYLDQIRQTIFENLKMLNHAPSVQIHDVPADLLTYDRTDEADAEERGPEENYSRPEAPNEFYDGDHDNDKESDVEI
Neddyl block: inhibitors of cullin neddylation, primary screen, biochemical, TR-FRET, uHTS, NAE and Ubc12. NEDD8-conjugating enzyme Ubc12 (Homo sapiens) + NEDD8-activating enzyme E1 regulatory …. inhibition, % at 25 µM. actives 0.58% (n = 360,000); in the data active = inhibition above about 36%
Large screens that a line does not name were inactive. Sampled rows, rich in hits. Any-hit rate of the full collection: about 1.8%.

Nc1ccccc1NC(=O)NC(=O)c1ccccc1	HDAC3 inhib 41
O=C(CSc1nc(=O)n(CCCN2CCOCC2)c2c1CCC2)Nc1cccc(F)c1	none
CCN(CC)c1ccc(/C=N/NC(=O)c2cccc(N3CCCC3=O)c2)cc1	Neddyl block 57
CC(C)CNC(=O)/C=C/C=C/c1ccc2c(c1)OCO2	none (no result: HDAC3 inhib)
O=S1(=O)N=C(N(CCO)/N=C/c2ccc(Cl)cc2)c2ccccc21	Neddyl block 47
COc1ccc(OC)c2sc(N(CCCN(C)C)C(=O)c3ccc(S(=O)(=O)N4CCc5ccccc5C4)cc3)nc12	HDAC3 inhib 41 (no result: Cardio protect, Neddyl block)
Cc1nc2ccccc2c(=O)n1/N=C/c1ccc2ccccc2c1O	Cardio protect 57
O=C(COC(=O)CCc1nc2ccccc2c(=O)[nH]1)NCc1ccc(F)cc1	Cardio protect 50
CC(=O)Nc1nnc([N+](=O)[O-])s1	none (no result: GRK2 inh, HDAC3 inhib)
FC(F)(F)c1ccccc1Cc1c(-c2ccccc2)nc2ccc(Br)cn12	none (no result: GRK2 inh, HDAC3 inhib)
CC1CCCC(C)N1C(=O)COC(=O)c1n[nH]c(=O)c2ccccc12 (stereo not drawn)	Cardio protect 54
O=C(NCc1ccccc1CN1CCCCC1)c1ccccc1N1CCCC1=O	none
COc1cc(/C=C(\C#N)c2nc3ccccc3[nH]2)ccc1Oc1ccc([N+](=O)[O-])cn1	Cardio protect 76
O=C(CCc1nc2ccccc2c(=O)[nH]1)OCc1nnc(-c2ccccc2)o1	Cardio protect 75, HDAC3 inhib inconclusive
O=C(Cc1n[nH]c(=O)c2ccccc12)NCc1ccccn1	Cardio protect 54
O=C(CCS(=O)(=O)c1cc(Br)cc2c1N(C(=O)C1CC1)CC2)N1CCN(c2ccccn2)CC1	none
Cc1cc(C)cc(OCC(=O)OC(C)C(=O)Nc2c(C)n(C)n(-c3ccccc3)c2=O)c1 (stereo not drawn)	none
O=C(C[C@H]1C(=O)N(C2CCCCC2)C[C@@H]1c1ccccc1)Nc1ccc(Br)cc1	none (no result: GRK2 inh, HDAC3 inhib)
O=C1OCCN1N1CCOC1=O	none (no result: GRK2 inh, HDAC3 inhib)
COc1ccc(S(=O)(=O)N2CCC(C(=O)N[C@@H](C)C(=O)NCc3cccnc3)CC2)cc1	none (no result: GRK2 inh, HDAC3 inhib)
COCc1cccc(-c2csc(C(NC(C)=O)c3cccc(OC)c3)n2)c1 (stereo not drawn)	none (no result: GRK2 inh, HDAC3 inhib)
C=CCN(C(=O)CSC1=NC(=O)CN1C(C)=O)c1nc(C)c(-c2ccccc2)s1	HDAC3 inhib 68
O=C(O)CNS(=O)(=O)c1ccc2c(c1)CCCC2	none
Cc1ccc(S(=O)(=O)Nc2nnc(CC(C)(C)C)s2)cc1	none
COC(=O)C1=C(C)NC(=S)NC1c1ccc(-c2cccc(Cl)c2)o1 (stereo not drawn)	HDAC3 inhib 29
Cc1ccc(C)c(NCCCCCCCC(=O)O)c1	none (no result: GRK2 inh, HDAC3 inhib)
COC(=O)c1ccc(/C=C/C(=O)OCC(=O)NCc2cccs2)cc1	none
CC1(C(=O)NCc2ccccn2)CCN1C(=O)Cc1ccc(Cl)cc1Cl (stereo not drawn)	none (no result: GRK2 inh, HDAC3 inhib)
O=C(CSc1nc2ccccc2o1)NCc1n[nH]c(=O)c2ccccc12	Cardio protect 57
C=C(C)C(=O)OC1(C(F)(F)F)Oc2cc(C)ccc2NC1=O (stereo not drawn)	HDAC3 inhib 29
COc1cc2c(cc1OC)C(c1ccc3c(c1)OCO3)C1=C(CC(C)(C)CC1=O)N2 (stereo not drawn)	Cardio protect 72 (not shown: Neddyl block)
COc1ccc2oc(C(=O)NCC(c3ccco3)N(C)C)c(C)c2c1 (stereo not drawn)	Neddyl block 50
COc1ccc2oc(C(=O)Nc3ccc(N4CCOCC4)cc3)c(C)c2c1	Cardio protect 56
CCOc1ccccc1N=NC1C(=O)N(C(N)=S)N=C1C (stereo not drawn)	none
Cc1cc(N=Cc2cc(Br)ccc2O)no1	Cardio protect 57
CCOC(=O)N1CCC(NC(=O)CSCc2nc(-c3sccc3C)oc2C)CC1	none
CN(Cc1cnccn1)Cc1c(C(=O)N2CCc3ccccc3C2)nc2ccc(Cl)cn12	none
Nc1nnc(SCc2nnc(-c3ccccc3)o2)s1	none
CCOC(=O)C1=C(C)NC(=O)NC1c1ccc(-c2ccc(Cl)cc2)o1 (stereo not drawn)	HDAC3 inhib 50
O=C(CSc1nc2ccccc2o1)NCC(=O)c1ccccc1	none
Cc1ccc(NS(=O)(=O)c2cc(-c3n[nH]c(=O)c4ccccc34)ccc2C)cc1	Cardio protect 50
C=CCn1c(CNc2ccccc2)nnc1SCC(=O)N/N=C/c1ccc(O)cc1O	Cardio protect 85
CSc1ccc(/C=N/S(=O)(=O)c2ccccc2)cc1	none
O=C(COc1cccc2c1CCNC2=O)Nc1ccc(F)cc1	Cardio protect 51 (no result: GRK2 inh, HDAC3 inhib)
COc1ccc(C2C(C(N)=O)=C(C)Nc3nc(-c4ccccc4)nn32)cc1OC (stereo not drawn)	none
O=C(CCc1nc2ccccc2c(=O)[nH]1)NNC(=O)c1ccccc1Cl	Cardio protect 56
Cc1cccc(C)c1OCc1cc(C(=O)N(Cc2c(C)nn(C)c2C)C2CC2)no1	none
COc1ccc(-c2ccc3c(N)c(C(=O)NC(C)C)sc3n2)cc1OC	Neddyl block 39
COc1ccc(N2CCN(C(=O)C3CCCN(c4ncnc5c4nc4n5CCCCC4)C3)CC2)cc1 (stereo not drawn)	none
COc1cc(C(C#N)N2N=C(c3ccccc3)CC2c2ccccc2)ccc1O (stereo not drawn)	none
CC(=O)c1ccccc1OCCCN1CCCCC1	Cardio protect 53
O=C(CCc1nc2ccccc2c(=O)[nH]1)NNC(=O)COc1cccc(F)c1	Cardio protect 96
COc1ccc(N(CC(=O)NCc2ccco2)S(=O)(=O)c2ccc(C)cc2)cc1OC	none
O=C(Nc1ncccc1O)c1ccc(OCC2CCCO2)cc1 (stereo not drawn)	HDAC3 inhib 68
Cc1cc(=O)oc2cc(OCC(=O)N3CCCC3)c(Cl)cc12	Neddyl block 60
COc1ccc(/C=N/NC(=O)c2ccc(CN3C(=O)c4cccc5cccc3c45)cc2)cc1O	none (not shown: Neddyl block)
CCCS(=O)(=O)NC(=O)C1(C)CCCN(C(=O)c2ccccc2OC)C1 (stereo not drawn)	none (no result: GRK2 inh, HDAC3 inhib)
CC(O)C(=O)N/N=C/c1ccccc1C(=O)O (stereo not drawn)	none
O=C(O)COCC(=O)N1CCCN(c2nccc(C(F)(F)F)n2)CC1	none
C/C(=N\NS(=O)(=O)c1ccccc1)c1cccc(NC(=O)c2cccc(Cl)c2)c1	GRK2 inh 60
Oc1ccc(C2CNCc3sccc32)cc1O (stereo not drawn)	Cardio protect 54
C(=C\c1ccccc1)/CN1CCN(C(c2cccs2)c2nnnn2-c2ccc3c(c2)OCCO3)CC1 (stereo not drawn)	none (no result: GRK2 inh, HDAC3 inhib)
CCOc1ccc(-c2cc(C(=O)N/N=C/c3cccnc3)c3ccccc3n2)cc1	Neddyl block 53 (not shown: HDAC3 inhib)
CCCCNCC(=O)Nc1ccc(NC(=O)CNCCCC)cc1	none
CN(C)c1ccc(-c2nc3cnccn3c2Nc2ccc3c(c2)OCCO3)cc1	Neddyl block 46

Bioassay records from PubChem BioAssay.
